Measurements from PubChem BioAssay (Tox21).
“And” between values parts separate entries of the source, which are not always exact repeats. Equal entries are not always repeated. Inconclusive results are not listed. A number with no mark means an inactive call. The source made the active and inactive calls. Unless noted, the call rests on the fitted dose curve; in most records, active means well fitted cell-killing curve with a large enough effect in the repeat runs; inconclusive means weak or mixed curves, or effect the other way; inactive means no such curve, though single readings can be large or run the other way.

Molecular target: Peroxisome proliferator-activated receptor gamma (Homo sapiens) (UniProt P37231)
Experiment: qHTS assay to identify small molecule agonists of the peroxisome proliferator-activated receptor gamma (PPARg) signaling pathway (AID 743094; active means well fitted activation curve with a large enough effect in the signal ratio in the repeat runs, not every such curve was filed as active; the % refers to the signal ratio)
Details: HEK293H PPARg-UAS-bla, beta-lactamase FRET ratio, 17 h; series mostly up to 57 µM; activation: at the top concentration
Method in brief: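 Beta-lactamase FRET fluorescence was the read-out after a 1 h room-temperature substrate step, following 17 h compound treatment at 37C of HEK293H cells expressing a UAS-driven bla reporter responsive to PPARg.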
On the % scale 0 is the no-effect control and ±100 the full control effect.

Chain of Peroxisome proliferator-activated receptor gamma (Homo sapiens) (P37231 whole entry, looked up): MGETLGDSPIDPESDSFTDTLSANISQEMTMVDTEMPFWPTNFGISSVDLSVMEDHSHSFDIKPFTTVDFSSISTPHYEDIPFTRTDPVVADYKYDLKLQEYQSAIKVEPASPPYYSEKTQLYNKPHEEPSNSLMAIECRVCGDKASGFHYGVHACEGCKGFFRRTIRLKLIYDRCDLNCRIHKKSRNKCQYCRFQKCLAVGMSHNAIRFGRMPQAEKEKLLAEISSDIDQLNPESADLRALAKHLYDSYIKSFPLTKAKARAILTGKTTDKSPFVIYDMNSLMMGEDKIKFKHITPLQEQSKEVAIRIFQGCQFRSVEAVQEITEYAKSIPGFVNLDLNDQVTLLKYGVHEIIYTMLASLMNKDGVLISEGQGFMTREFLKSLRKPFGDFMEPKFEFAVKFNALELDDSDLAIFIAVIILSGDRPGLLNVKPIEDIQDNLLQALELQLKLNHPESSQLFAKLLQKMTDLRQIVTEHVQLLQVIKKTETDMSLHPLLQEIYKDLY

| Compound | activation | Potency |
| --- | --- | --- |
| Cc1cc(=O)[nH]o1 | -3.44% [at 78.9 µM] | – |
| O=C1C(=O)c2cccc3cccc1c23 | -7.28% | – |
| CCOP(=O)(OCC)O/C(=C/Cl)c1ccc(Cl)cc1Cl | – | inactive |
| BrCCCCBr | -1.53% | – |
| CC(O)(CS(=O)(=O)c1ccc(F)cc1)C(=O)Nc1ccc(C#N)c(C(F)(F)F)c1 (stereo unspecified) | -8.72% | – |
| Clc1ccc(C2(Cn3cncn3)CC(Br)CO2)c(Cl)c1 (stereo unspecified) | -7.61% | – |
| Cc1c(F)c(F)c(COC(=O)C2C(/C=C(\Cl)C(F)(F)F)C2(C)C)c(F)c1F (stereo unspecified) | 3.73% | – |
| O=C(CBr)OCc1ccccc1 | -0.437% | – |
| O=C(OC1CCCCC1)c1ccccc1C(=O)OC1CCCCC1 | 0.494% [at 78.9 µM] | – |
| N#Cc1ccc(Cl)cc1 | -0.964% | – |
| ClCCCCBr | -1.7% [at 78.9 µM] | – |
| CCOP(=S)(OCC)Oc1cc(Cl)c(Br)cc1Cl | 0.223% | – |
| CCOP(=S)(OCC)Oc1nc(Cl)c(Cl)cc1Cl | – | inactive |
| CCCN(CCC)c1c([N+](=O)[O-])cc(S(C)(=O)=O)cc1[N+](=O)[O-] | 2.21% | – |

Molecular target: Peroxisome proliferator-activated receptor gamma (Homo sapiens) (UniProt P37231)
Experiment: qHTS assay to identify small molecule antagonists of the peroxisome proliferator-activated receptor gamma (PPARg) signaling pathway (AID 743191; calls by dose curve; further: nearly all actives have a fitted effect of over 30% in size; further: potency means the concentration at half of the fitted maximal effect)
Details: HEK293H PPARg-UAS-bla, beta-lactamase ratio, antagonist, 17 h; series mostly up to 62.6 µM; ratio activity, negative = inhibition: at the top concentration
Method in brief: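 GeneBLAzer PPARg UAS-bla HEK293H cells, 5 h post-plating, exposed to compounds 17 h at 37C. LiveBLAzer B/G FRET substrate added for 1 h at room temperature; beta-lactamase reporter read by fluorescence intensity.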

| Compound | Potency | ratio activity, negative = inhibition |
| --- | --- | --- |
| CC1(C)CCC(Cc2ccc(Cl)cc2)C1(O)Cn1cncn1 (stereo unspecified) | 49 µM (active) | – |
| CCOP(=O)(OCC)SCCSCC | – | 1.6% |
| Clc1cc(C(Cl)(Cl)Cl)cnc1Cl | – | 13.8% |
| C=CC(=O)OC(C)(C)C | – | -1.04% |
| CC(O)(CS(=O)(=O)c1ccc(F)cc1)C(=O)Nc1ccc(C#N)c(C(F)(F)F)c1 (stereo unspecified) | – | -21.4% |
| COc1c(C(C)(C)C)cc([N+](=O)[O-])c(C)c1[N+](=O)[O-] | – | 7.79% |
| Clc1ccc(C2(Cn3cncn3)CC(Br)CO2)c(Cl)c1 (stereo unspecified) | – | 1.34% |
| Cc1c(F)c(F)c(COC(=O)C2C(/C=C(\Cl)C(F)(F)F)C2(C)C)c(F)c1F (stereo unspecified) | – | 17% |
| N#Cc1ccc(Cl)cc1 | – | 6.38% |
| ClCCCCBr | – | -0.0301% [at 81.1 µM] |
| CCOP(=S)(OCC)Oc1cc(Cl)c(Br)cc1Cl | – | -36.5% |
| COc1nn(CSP(=S)(OC)OC)c(=O)s1 | 49 µM (active) | – |
| NC(=O)C(Cl)(Cl)Cl | – | -3.74% [at 81.1 µM] |
| COP(=S)(OC)Oc1cc(Cl)c(I)cc1Cl | 27.5 µM (active) | – |
| CCCN(CCC)c1c([N+](=O)[O-])cc(S(C)(=O)=O)cc1[N+](=O)[O-] | – | -0.948% |

Tested on: not listed separately
Experiment: qHTS assay to identify small molecule antagonists of the peroxisome proliferator-activated receptor gamma (PPARg) signaling pathway - cell viability counter screen (AID 743194); further: nearly all actives have a fitted effect of over 55% in size; further: potency means the concentration at half of the fitted maximal effect
Details: PPARg-bla HEK293H viability, CellTiter-Glo luminescence, 17 h; Potency: co-treated with 50 nM rosiglitazone; series mostly up to 62.6 µM; activity change, negative = cytotoxicity: at the top concentration
Method in brief: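 Cytotoxicity counter screen in PPARg-bla HEK293H cells, same wells as reporter assay. Compounds plus 50 nM rosiglitazone (final) for 17 h at 37 C, then viability read by CellTiter-Glo luminescence.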

| Compound | activity change, negative = cytotoxicity | Potency |
| --- | --- | --- |
| CCOP(=O)(OCC)SCCSCC | 9.71% | – |
| CCCCCCCCCCOC(=O)c1ccccc1C(=O)OCCCCCCCCCC | 25.3% | – |
| CCC(COC(=O)c1cc(OC)c(OC)c(OC)c1)(c1ccccc1)N(C)C (stereo unspecified) | 5.56% | – |
| Cc1cc(=O)[nH]o1 | 14.9% [at 81.1 µM, co-treated with 50 nM rosiglitazone] | – |
| Clc1cc(C(Cl)(Cl)Cl)cnc1Cl | -18.2% | – |
| CCOP(=O)(OCC)O/C(=C/Cl)c1ccc(Cl)cc1Cl | 7.94% | – |
| BrCCCCBr | -2.54% | – |
| C=CC(=O)OC(C)(C)C | -5.46% | – |
| CC(O)(CS(=O)(=O)c1ccc(F)cc1)C(=O)Nc1ccc(C#N)c(C(F)(F)F)c1 (stereo unspecified) | -10.1% [at 62.6 µM] | – |
| O=C(NCc1cccnc1)Nc1ccc([N+](=O)[O-])cc1 | 5.06% | – |
| CCOP(=S)(Oc1ccc([N+](=O)[O-])cc1)c1ccccc1 (stereo unspecified) | -2.96% | – |
| Cc1c(F)c(F)c(COC(=O)C2C(/C=C(\Cl)C(F)(F)F)C2(C)C)c(F)c1F (stereo unspecified) | 6.54% | – |
| O=C(CBr)OCc1ccccc1 | 1.46% | – |
| N#Cc1ccc(Cl)cc1 | 10.7% | – |
| ClCCCCBr | 6.23% [at 81.1 µM, co-treated with 50 nM rosiglitazone] | – |
| O=C(O)C(F)(F)C(F)(F)C(F)(F)C(F)(F)C(F)(F)C(F)(F)C(F)(F)C(F)(F)C(F)(F)F | 9.27% | – |
| O=C(O)CC(Cl)C(=O)O (stereo unspecified) | -27.5% [at 81.1 µM, co-treated with 50 nM rosiglitazone] | – |
| C(=NC1CCCCC1)=NC1CCCCC1 | – | 4.93 µM (active) and 3.47 µM (active) |
| CCOP(=S)(OCC)Oc1nc(Cl)c(Cl)cc1Cl | -0.7% | – |
| NC(=O)C(Cl)(Cl)Cl | 9.93% [at 81.1 µM, co-treated with 50 nM rosiglitazone] | – |
| COP(=S)(OC)Oc1cc(Cl)c(I)cc1Cl | -23.4% | – |
| CCCN(CCC)c1c([N+](=O)[O-])cc(S(C)(=O)=O)cc1[N+](=O)[O-] | 1.92% | – |
